This is part of a sample that, as a whole, favours compounds with a hit. Of some 79,000 tested, about 15% had one in any assay. Unmarked numbers belong to inactive results. The source made the active and inactive calls. Rule as the data show it: active = growth inhibition above about 70%; inactive = the rest.
What was measured:
[1] = NCI Yeast Anticancer Drug Screen. Data for the rad52 strain (AID 147);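 also: 0% = growth of vehicle-treated control cultures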; settings: S. cerevisiae rad52 mutant growth inhibition, stronger effect = higher value
Outline: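 Screen used a yeast mutant impaired in DNA repair. After compound exposure, growth was measured. Values reflect inhibition compared with vehicle-treated cells.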

[2] = NCI Yeast Anticancer Drug Screen. Data for the wt1 strain (AID 149);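 also: 0% = growth of vehicle-treated wt1 cultures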; settings: S. cerevisiae wt1 strain (SPY 50644) growth inhibition, stronger effect = higher value
Outline: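 Growth inhibition read against vehicle controls after compound exposure of the wt1 yeast strain.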

[3] = NCI Yeast Anticancer Drug Screen. Data for the rad50EPP+ strain (AID 151);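 also: 0% = growth of vehicle-treated control cultures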; settings: S. cerevisiae rad50 mutant strain, stronger effect = higher value
Outline: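 Exposing the rad50EPP+ strain to each compound, growth was compared with vehicle-only cultures to give inhibition.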

[4] = NCI Yeast Anticancer Drug Screen. Data for the mgt1 strain (AID 153); settings: S. cerevisiae mgt1 mutant growth inhibition, stronger effect = higher value
Outline: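 Genetically defined yeast (mgt1) treated with compound; inhibition of growth expressed against vehicle-treated controls.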

[5] = NCI Yeast Anticancer Drug Screen. Data for the rad50 strain (AID 155);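 also: 0% = growth of vehicle-only cultures of the same strain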; settings: S. cerevisiae rad50 strain growth inhibition, stronger effect = higher value
Outline: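 Readout: growth inhibition relative to vehicle-treated cultures. Compound exposure was carried out in a genetically defined yeast strain deficient in DNA damage repair.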

[6] = NCI Yeast Anticancer Drug Screen. Data for the mec2-1 strain (AID 157); settings: S. cerevisiae mec2-1 strain, stronger effect = higher value
Outline: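 Readout is yeast growth inhibition, normalised to vehicle-treated controls, in the mec2-1 strain exposed to compound.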

[7] = NCI Yeast Anticancer Drug Screen. Data for the rad14 strain (AID 159);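 also: 0% = growth of vehicle-treated control cultures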; settings: S. cerevisiae rad14 strain growth inhibition, stronger effect = higher value
Outline: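 Growth inhibition vs vehicle controls; genetically altered yeast strain (DNA damage repair defect) treated with test compounds.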

[8] = NCI Yeast Anticancer Drug Screen. Data for the sgs1 mgt1 strain (AID 161);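 also: 0% = growth of cultures given vehicle only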; settings: S. cerevisiae sgs1 mgt1 strain, at 50.0 µM, stronger effect = higher value
Outline: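 This yeast growth screen uses a strain with defined DNA-repair lesions; compound-treated growth is compared with vehicle-treated growth.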

[9] = NCI Yeast Anticancer Drug Screen. Data for the CLN2oe strain (AID 163);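 also: 0% = growth of vehicle-only control cultures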; settings: S. cerevisiae CLN2oe strain, stronger effect = higher value
Outline: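 Values reflect how much compound exposure reduced yeast growth, referenced to vehicle-exposed cells. Assay organism is a strain with a defined genetic change affecting cell-cycle control.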

[10] = NCI Yeast Anticancer Drug Screen. Data for the cln2 rad14 strain (AID 165);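 also: 0% = growth equal to vehicle treated cultures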; settings: S. cerevisiae cln2 rad14 strain, at 50.0 µM, stronger effect = higher value
Outline: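 Relative to vehicle controls, growth inhibition of compound-treated cln2 rad14 yeast was recorded.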

[11] = NCI Yeast Anticancer Drug Screen. Data for the bub3 strain (AID 167); settings: S. cerevisiae bub3 mutant strain, stronger effect = higher value
Outline: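 Readout: yeast growth inhibition, expressed relative to vehicle-only wells. The test organism is a mutant strain from a panel with lesions in DNA repair or checkpoint genes.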

[12] = NCI Yeast Anticancer Drug Screen. Data for the wt2 strain (AID 169);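 also: 0% = growth of vehicle-treated yeast cultures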; settings: S. cerevisiae wt2 strain growth inhibition, stronger effect = higher value
Outline: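 Values express reduction in yeast growth under compound treatment, referenced to vehicle-treated cells.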

[13] = NCI Yeast Anticancer Drug Screen. Data for the mlh1 strain (AID 171);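 also: 0% = growth of vehicle-treated control cultures of the same strain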; settings: S. cerevisiae mlh1 strain growth inhibition, stronger effect = higher value
Outline: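 Steps: expose the defined-mutant yeast strain to compound; expose a parallel culture to vehicle; measure growth; express compound effect as inhibition relative to the vehicle culture.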

[14] = NCI Yeast Anticancer Drug Screen. Data for the sgs1 strain (AID 173);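 also: 0% = growth of vehicle-only control cultures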; settings: S. cerevisiae sgs1 mutant, stronger effect = higher value
Outline: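 Treat defined-mutant yeast with compound; measure growth; calculate inhibition relative to vehicle-treated cells.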

[15] = NCI Yeast Anticancer Drug Screen. Data for the mlh1 rad18 strain (AID 175); settings: S. cerevisiae mlh1 rad18 strain growth inhibition; at 50.0 µM; stronger effect = higher value
Outline: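 Test agents were incubated with a yeast strain of defined genotype (DNA damage repair defect). Inhibition of growth was derived by comparison with vehicle-exposed cultures.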

[16] = NCI Yeast Anticancer Drug Screen. Data for the rad18 strain (AID 177); settings: S. cerevisiae rad18 mutant growth inhibition, stronger effect = higher value
Outline: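 A genetically defined yeast mutant impaired in DNA damage repair was treated with test compounds, then its growth was measured against cultures receiving vehicle alone.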

CN(N=O)C(=O)N[C@@H](C=O)[C@@H](O)[C@H](O)[C@H](O)CO
growth inhibition ([1]; at 1.2 µM): 0% | growth inhibition ([1]; at 3.7 µM): 1% | growth inhibition ([1]; at 11.0 µM): 5% | growth inhibition ([1]; at 33.0 µM): 2% | growth inhibition ([1]; at 100.0 µM): 3% | growth inhibition ([2]; at 1.2 µM): 0% | growth inhibition ([2]; at 3.7 µM): -1% | growth inhibition ([2]; at 11.0 µM): 0% | growth inhibition ([2]; at 33.0 µM): -1% | growth inhibition ([2]; at 100.0 µM): 20% | growth inhibition ([3]; at 1.2 µM): 0% | growth inhibition ([3]; at 3.7 µM): 0% | growth inhibition ([3]; at 11.0 µM): 0% | growth inhibition ([3]; at 33.0 µM): -7% | growth inhibition ([3]; at 100.0 µM): 3% | growth inhibition ([4]; at 1.2 µM): -1% | growth inhibition ([4]; at 3.7 µM): -1% | growth inhibition ([4]; at 11.0 µM): -18% | growth inhibition ([4]; at 33.0 µM): 0% | growth inhibition ([4]; at 100.0 µM): -1% | growth inhibition ([5]; at 1.2 µM): -1% | growth inhibition ([5]; at 3.7 µM): -1% | growth inhibition ([5]; at 11.0 µM): 4% | growth inhibition ([5]; at 33.0 µM): -1% | growth inhibition ([5]; at 50.0 µM): 3.9% | growth inhibition ([5]; at 100.0 µM): -2% | growth inhibition ([6]; at 1.2 µM): -3% | growth inhibition ([6]; at 3.7 µM): -7% | growth inhibition ([6]; at 11.0 µM): -6% | growth inhibition ([6]; at 33.0 µM): 2% | growth inhibition ([6]; at 50.0 µM): -7.8% | growth inhibition ([6]; at 100.0 µM): -7% | growth inhibition ([7]; at 1.2 µM): -1% | growth inhibition ([7]; at 3.7 µM): -3% | growth inhibition ([7]; at 11.0 µM): -2% | growth inhibition ([7]; at 33.0 µM): -2% | growth inhibition ([7]; at 100.0 µM): -4% | growth inhibition [8]: 17.6% | growth inhibition ([9]; at 1.2 µM): -10% | growth inhibition ([9]; at 3.7 µM): -3% | growth inhibition ([9]; at 11.0 µM): -6% | growth inhibition ([9]; at 33.0 µM): -9% | growth inhibition ([9]; at 100.0 µM): -6% | growth inhibition [10]: -1.1% | growth inhibition ([11]; at 1.2 µM): 1% | growth inhibition ([11]; at 3.7 µM): 0% | growth inhibition ([11]; at 11.0 µM): 0% | growth inhibition ([11]; at 33.0 µM): -4% | growth inhibition ([11]; at 50.0 µM): 7.3% | growth inhibition ([11]; at 100.0 µM): -1% | growth inhibition ([12]; at 1.2 µM): -3% | growth inhibition ([12]; at 3.7 µM): 0% | growth inhibition ([12]; at 11.0 µM): -2% | growth inhibition ([12]; at 33.0 µM): -1% | growth inhibition ([12]; at 100.0 µM): -1% | growth inhibition ([13]; at 1.2 µM): -1% | growth inhibition ([13]; at 3.7 µM): -1% | growth inhibition ([13]; at 11.0 µM): 1% | growth inhibition ([13]; at 33.0 µM): 0% | growth inhibition ([13]; at 100.0 µM): 0% | growth inhibition ([14]; at 1.2 µM): 0% | growth inhibition ([14]; at 3.7 µM): 0% | growth inhibition ([14]; at 11.0 µM): 2% | growth inhibition ([14]; at 33.0 µM): 2% | growth inhibition ([14]; at 100.0 µM): 1% | growth inhibition [15]: 4.1% | growth inhibition ([16]; at 1.2 µM): 0% | growth inhibition ([16]; at 3.7 µM): 0% | growth inhibition ([16]; at 11.0 µM): 0% | growth inhibition ([16]; at 33.0 µM): 2% | growth inhibition ([16]; at 100.0 µM): 19%

[Pt].c1ccc(P(CCP(c2ccccc2)c2ccccc2)CCP(c2ccccc2)c2ccccc2)cc1
growth inhibition ([1]; at 1.2 µM): -15% | growth inhibition ([1]; at 3.7 µM): 2% | growth inhibition ([1]; at 11.0 µM): 7% | growth inhibition ([1]; at 33.0 µM): 89% (active) | growth inhibition ([1]; at 100.0 µM): 84% (active) | growth inhibition ([2]; at 1.2 µM): -1% | growth inhibition ([2]; at 3.7 µM): 6% | growth inhibition ([2]; at 11.0 µM): 19% | growth inhibition ([2]; at 33.0 µM): 94% (active) | growth inhibition ([2]; at 100.0 µM): 90% (active) | growth inhibition ([3]; at 1.2 µM): -8% | growth inhibition ([3]; at 3.7 µM): -1% | growth inhibition ([3]; at 11.0 µM): 11% | growth inhibition ([3]; at 33.0 µM): 61% | growth inhibition ([3]; at 100.0 µM): 85% (active) | growth inhibition ([4]; at 1.2 µM): -5% | growth inhibition ([4]; at 3.7 µM): -18% | growth inhibition ([4]; at 11.0 µM): 2% | growth inhibition ([4]; at 33.0 µM): 92% (active) | growth inhibition ([4]; at 100.0 µM): 94% (active) | growth inhibition ([7]; at 1.2 µM): 4% | growth inhibition ([7]; at 3.7 µM): -2% | growth inhibition ([7]; at 11.0 µM): 22% | growth inhibition ([7]; at 33.0 µM): 81% (active) | growth inhibition ([7]; at 100.0 µM): 91% (active) | growth inhibition ([9]; at 1.2 µM): -18% | growth inhibition ([9]; at 3.7 µM): -4% | growth inhibition ([9]; at 11.0 µM): 4% | growth inhibition ([9]; at 33.0 µM): 95% (active) | growth inhibition ([9]; at 100.0 µM): 88% (active) | growth inhibition ([12]; at 1.2 µM): -7% | growth inhibition ([12]; at 3.7 µM): -4% | growth inhibition ([12]; at 11.0 µM): 2% | growth inhibition ([12]; at 33.0 µM): 83% (active) | growth inhibition ([12]; at 100.0 µM): 93% (active) | growth inhibition ([13]; at 1.2 µM): 5% | growth inhibition ([13]; at 3.7 µM): -5% | growth inhibition ([13]; at 11.0 µM): -1% | growth inhibition ([13]; at 33.0 µM): 94% (active) | growth inhibition ([13]; at 100.0 µM): 92% (active) | growth inhibition ([14]; at 1.2 µM): 2% | growth inhibition ([14]; at 3.7 µM): 5% | growth inhibition ([14]; at 11.0 µM): 41% | growth inhibition ([14]; at 33.0 µM): 96% (active) | growth inhibition ([14]; at 100.0 µM): 94% (active) | growth inhibition ([16]; at 1.2 µM): -33% | growth inhibition ([16]; at 3.7 µM): 6% | growth inhibition ([16]; at 11.0 µM): 20% | growth inhibition ([16]; at 33.0 µM): 94% (active) | growth inhibition ([16]; at 100.0 µM): 83% (active)
